Among all 53,000 sequences or so, about 3,700 (7%) were called active.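 Rule for the calls: active = gene knockdowns whose robust z-score for IL-1 alpha signal is at least 2 or at most -2, so actives lie on both sides; inactive = the rest.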 The full list was thinned out, with actives kept by preference.

This assay in a line: Components of the Cytosolic LPS Sensing Pathway: Gene Identification via Genome-wide siRNA Screen.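 Note: robust z of the log signal after scaling to non-targeting control siRNA wells of the plate.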 Particulars: RAW264.7 macrophages, IL-1a HTRF, actives lie on both sides, screened at 100 nM (by protocol), cells primed 5 h with Pam3CSK4 first. In outline:
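IL-1a HTRF of supernatants after 24 hour LipidA transfection of Pam3CSK4-primed (5 hours) RAW264.7 cells, 48h post-siRNA transfection (100 nM). Scores: percent of plate negative-control median, then log-based robust z-score.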
Background: Time-resolved FRET reads energy transfer from a long-lived donor to a nearby acceptor.
For GGAAUUCGUAAAGAUUGCATT against Esrp2, the z-score was -0.158 (inactive). With GGAAGCUGUGCUGAAUGGUTT against Atp5l the figure was 0.387 (inactive). For GAGGGCUCUACAGUUUUUATT against Atp5g3 the value was 0.952 (inactive); for GCUUAGGAAUGGCGACAACTT against Vmn1r188, -0.413 (inactive).

Turning to GGGAUCUGGAUGAGGUCAATT against Tcf7l1, the z-score was 3.02 (active). With GGUUAUUAAGUAGCUUUUCTT against Dtx1 the figure was 1.64 (inactive); with GGUCUCUGUAGAGAUGGCATT against 6820408C15Rik, -2.52 (active).

For the sequence GGUUGUUUCACCAAUAGUUTT against Idi1, the z-score is -0.454 (inactive).

In the case of GGACCUAUACAAGGGAGGUTT against Il1f10, the z-score was 1.17 (inactive). For GGAACUGCUAAUCAACCAUTT against Zmynd10, the z-score is -2.14 (active). With GGAGUCCUCUAAUGUAAAUTT against Elovl4, the z-score is 0.0471 (inactive). For CCACGAGGAGCUCAUUUUCTT against Dhfr, the z-score was 0.385 (inactive). With GGUCAGAAGUUAAUUUAUGTT against Rad23b the figure was -0.413 (inactive); with GCUCAAUUGUUCUUCUUUUTT against Olfr806, -1.13 (inactive); with CGGAGUCUUCUUCUCACCUTT against A630001O12Rik, -2.82 (active).

As for UACAUUAGUAGAAUGGAGGTT against Mageb3, the z-score was -0.598 (inactive).

On to GGUUAUCAGUUGCAUUGUUTT against Gpr37l1, for which the z-score was 0.809 (inactive).

On to GGGUACGUUCAAGUGCUUCTT against Agtpbp1, for which the z-score was 1.74 (inactive). As for GGAUGAGAAAUACUUUCGGTT against C8a, the z-score is 0.126 (inactive). For the sequence GGCCUUCCAUACUACAACUTT against Zfp595, the z-score was 2.2 (active). Regarding GCCGUAUUCAUUAAUAAAGTT against Ash1l, the z-score is 0.0753 (inactive). With CCCGGAGAGUCAUUUGUGUTT against Cpsf4 the figure was 0.435 (inactive); with GCCGUGCAAAGUUUAUUCATT against Nme8, 1.06 (inactive). As to “GGCAUGUUGAUGGGAAUUUTT against Srp9”, the z-score is 0.536 (inactive). With GGAGGGUACUCACAGGAAATT against Olfr411 the figure was -2.05 (active); with GGAUGCUUGUGGACCUGUGTT against Olfr1123, 1.14 (inactive); with GCUGAUCGCUUUGAUUCGATT against Fkbp11, -0.495 (inactive).

GGCACUAAUGGAGAGACUGTT against Nr6a1: the z-score is 3.53 (active). For GCAAUAGCAUACCUACCAUTT against Desi2 the value was -0.228 (inactive); for GCCUCGAGAUAUUCUUUGUTT against Snrnp200, -2.07 (active). With GCUUAUAACAGUUGAUGAGTT against Ndufs4 the figure was -0.54 (inactive); with GGAACCUCCUUAUUCAAUGTT against Rspry1, 0.0592 (inactive); with CCACUAUGAAUCGUGGUUCTT against Sp6, 0.731 (inactive). Take GCAUAAUAGCGCAAGCUACTT against Ifi47: the z-score is 0.0047 (inactive).

Take GGAUAACUACAGGAAUAAGTT against Spam1: the z-score was -0.701 (inactive). With GGGAGUUAUAUUAGUCUAUTT against Rab18 the figure was 0.436 (inactive); with GGAGGUAUGGCGGUGAUUATT against Krt77, 0.718 (inactive); with CUCUAGUGUUACACUUAUUTT against Tefm, 2.83 (active). For GGUGUACAACUCCUAUAGGTT against P2ry13, the z-score is 0.24 (inactive).

For the sequence GGAUCAAGAAUUAAUGUCUTT against Nes, the z-score is -0.349 (inactive). With CCAAACAAUGUUGUUUAGGTT against Rilpl1, the z-score is -0.965 (inactive). With GGGAAAUUUCUCUACAUCUTT against Npas1 the figure was 2.2 (active). For GGUGUGUUACUGAUGAUUCTT against Olfr669 the value was -0.37 (inactive). Consider CCGUGGAAACAGUCCUGAATT against Nudcd1, for which the z-score is 0.646 (inactive). With GCACAUAUCACGCUACCUGTT against Lrrc75b the figure was -0.0605 (inactive); with GCCAUAAAACAGAAUCUCATT against Tmco5b, -0.309 (inactive); with GGGAAAUGUUGUAGUAGAUTT against Rars2, 0.535 (inactive). For AAUCUUUUCGUGAAGGCACTT against Zfp948 the value was 0.84 (inactive).

As for “GCUCAAGGACUUACGCAACTT against Zfp668”, the z-score was -1.61 (inactive). With GGAUAAUUUUGGAAGCAGATT against Rheb the figure was -0.299 (inactive). Consider GCGAAGAGAUGCUAACUAUTT against Dhx8, for which the z-score was -2.86 (active). With CCCUAUCGUGAUUUAUUGGTT against C130073F10Rik the figure was -1.33 (inactive); with CCAUCAAAGUCAUCGACGGTT against Birc6, -0.427 (inactive); with GCAUACGAUAUCACCAUAUTT against Dsg1a, 0.173 (inactive). For GGUUUAAGAAAAAAGGAGCTT against Rab43 the value was -0.182 (inactive). As to GGCUGUGCAUUAUAUCCUUTT against Lhfpl1, the z-score was 1.2 (inactive). Regarding GGACGAAGAGGAGAAAGAGTT against Ccdc184, the z-score was -1.25 (inactive). GGUACCAGACCUCAUAGUUTT against Cep95: the z-score is 2.16 (active).

Take GGAAAAGUUGCAUUUGGUCTT against Wdr17: the z-score is -1.02 (inactive). For the sequence GGAGCUCAUAGACCAGCUUTT against Necab3, the z-score is 0.371 (inactive). With GGAACUGACUCUUGAAAAUTT against Cd14 the figure was 0.367 (inactive). For GGCACUCCUCUUUGUUUUCTT against Olfr414 the value was -1.82 (inactive).

GGAGCUGUAAAGGCUACAATT against Sulf2: the z-score was 4.14 (active). For CCUCAGGUUAUUGAAUAUUTT against Rapgef6 the value was 0.502 (inactive).

As to GGUGAACUGGUCUACAACATT against Muc2, the z-score was 0.34 (inactive).

CGGUCAUUUGAAGUAGGAATT against Pwwp3a: the z-score was 0.76 (inactive). With CGACUUGAACUCUAUGGCGTT against Ascl1, the z-score was -0.12 (inactive). For GGAGCUCUCAUCCUACUAUTT against Eif4ebp3 the value was -0.0855 (inactive). With GGAUAGAGUUAAUGAAAAGTT against Poc5 the figure was 0.827 (inactive); with GCUUGUGCCAAGCAUUCUUTT against Rdh1, 0.861 (inactive). For GGUUGGAAAUUGGACAGGATT against Col6a3 the value was 2.22 (active). In the case of CCUUUUCCAUGCCUACUCCTT against Bag3, the z-score is 0.339 (inactive).

In the case of GCAGAUACCAUGAUACAGUTT against Med20, the z-score is -0.154 (inactive). For GGGUUUGAUCAACAGAGCCTT against Id1 the value was -0.64 (inactive); for GGCAGAGAAAAGGACCUUUTT against Mcts2, -1.32 (inactive). With GGGAUGACCUGCCAUUCAUTT against Atp7a the figure was 3.47 (active); with GGAAGAUGCACAUCUGGACTT against Enoph1, -0.55 (inactive). As to GGCAGCUGGAAAGACAAAATT against Snca, the z-score was 1.19 (inactive). With GGGCAAGUAUGGCUAUGUGTT against Pram1 the figure was -0.178 (inactive); with GGUGCAGCACUUCAAAGUGTT against Grap, 2.41 (active); with GGUGGUGGGUCCAAUUUUUTT against Jpt1, 0.411 (inactive). With GGUGAAAUGAGAAUACUUGTT against Erap1 the figure was 1.07 (inactive); with GGAUGACGAAGCCUAUGAUTT against Nacc2, -1.16 (inactive); with GGUGGUAAAUAAUUAAGGATT against Clec14a, 0.623 (inactive).

As for GCCGGAUAACAUCAGACACTT against Rmnd1, the z-score was -0.146 (inactive).

With GGCAAGCACACAAUGAUGCTT against Plin5, the z-score is -0.0222 (inactive).

In the case of GGUUCUAAAACUUAACAAGTT against Brf2, the z-score is 2.7 (active). With GGCGAAAUGAACACAAAGCTT against Edf1 the figure was 0.983 (inactive); with GGAGAGUAACAAUUAUGAATT against Pcdha9, 0.983 (inactive). For GCUUUGAAAUCUGAAUCAGTT against Terf2 the value was 2.06 (active); for GGGAGUUUCCAGAUGUUUUTT against Gclm, 0.0729 (inactive).

As for GGGCUGUUCCAUUUCUUUATT against Atcay, the z-score was 0.727 (inactive).

Turning to GCAGGAAGUACUCCUAUCCTT against Letm2, the z-score was -0.861 (inactive).

Regarding GGAAACUGGAUCAAACCAUTT against Smarcd3, the z-score was -0.707 (inactive). As to GGCAAUCAUUGGACUAUACTT against Nckap1, the z-score was -2.81 (active). With GGCAGCUGAAGAUUAUGGATT against Tagln the figure was 0.837 (inactive); with GGGUUUGGUCUCAUAUAAATT against Samd7, -0.618 (inactive); with GCUCUUGUUAUUUACGUCGTT against Lgi1, 0.478 (inactive). With GGACCAAGUGGAAGAAGCATT against Nkx1-2 the figure was -2.02 (active); with GCAGGUCCUGACCUAUGUGTT against Cyp27b1, -0.556 (inactive). For CCAUGACAAUGAAUAUCCUTT against Ms4a19 the value was -1.24 (inactive).

As for GCAGACAGAAGAACACCAGTT against 1700024G13Rik, the z-score was -0.177 (inactive). For GGAAGGCCCUAGAAAGGACTT against Gm5094 the value was 0.209 (inactive); for GGUCUGAUUCACCAUAAUUTT against Sspn, 0.313 (inactive); for CGUUUGACCAAAACAGAAUTT against Fbxw10, 0.709 (inactive).

Turning to CCAGAUUAUGACAAAGCGUTT against Glyat, the z-score is -0.0538 (inactive).

Regarding GGACUUGAAAUUAGCAAAATT against Arhgef3, the z-score was -0.0218 (inactive). With GGACCAGACAGGAAGUAUUTT against Snx20 the figure was 2.3 (active).
